# PubChem BioAssay AID1345085 (National Center for Advancing Translational Sciences (NCATS), 2018)
# Inconclusive results are not listed. Active and inactive are the calls of the source. The call rests on the fitted dose curve; in most records, active means well fitted cell-killing curve with a large enough effect; inconclusive means small, poorly fitted or top-dose-only effect, or effect the other way; inactive means no such curve, though single readings can be large or run the other way.
# Test system: Es-2
# Assay: Confirmatory qHTS for gynecologic anti-cancer compounds from libraries of approved drugs and bioactive compounds; further: nearly all actives have a fitted effect of over 55% in size
# Details: gynecologic cancer cell panel viability, ATPlite luminescence, 48 h; series mostly up to 57.6 µM
# Summary of the method: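 Seeding 1,000 cells per well preceded overnight (16 h) attachment, after which 48 h drug treatment across 57.5 uM–0.977 nM (11 points) was applied. Remaining cellular ATP, detected by ATPlite luminescence, defined IC50.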
# Potency means the concentration at half of the fitted maximal effect.
row,SMILES,Potency
1,C/C=C(/C)C(=O)O[C@H]1C(C)=C2[C@H]([C@@H]1OC(=O)CCCCCCC)[C@@](C)(OC(C)=O)C[C@H](OC(=O)CCC)[C@@]1(O)[C@H]2OC(=O)[C@@]1(C)O,27.3 µM (active)
2,O=C(O)Cc1ccccc1,inactive
3,CCOc1ccccc1-n1c(C(C)N2CCN(C(=O)COc3ccc(Cl)cc3)CC2)nc2ccccc2c1=O (centres undefined),3.43 µM (active)
4,C[C@H]1CCC/C=C/C2C[C@H](O)C[C@H]2[C@H](O)/C=C/C(=O)O1 (some centres undefined),0.485 µM (active)
5,C=C(C)[C@H]1Cc2c(ccc3c2O[C@@H]2COc4cc(OC)c(OC)cc4[C@@H]2C3=O)O1,0.685 µM (active)
6,CCNC(=O)C[C@@H]1N=C(c2ccc(Cl)cc2)c2cc(OC)ccc2-n2c(C)nnc21,24.3 µM (active)
7,CCN1CCN(C(=O)Cc2ccc(Nc3ncc(F)c(Nc4ccc(C(=O)Nc5ccccc5Cl)cc4)n3)cc2)CC1,inactive
8,CCC(=O)O[C@H]1CC[C@H]2[C@@H]3CCC4=CC(=O)CC[C@]4(C)[C@H]3CC[C@]12C,inactive
9,C[C@]12CC[C@H]3[C@@H](CCC4=CC(=O)CC[C@@H]43)[C@@H]1CC[C@@H]2OC(=O)CCc1ccccc1,inactive
